Assay outcomes: PubChem, National Center for Advancing Translational Sciences (NCATS)
An excerpt weighted towards active compounds, which were near 21% of everything screened.
CHX counter = counter-screen hit for Shiga toxin inhibitors, cycloheximide | max response, % | AID 2314 | hit rate 12% among 300,000 | cell reporter, cycloheximide protein synthesis inhibition counterscreen; in the data active = max response mostly above about 13%, no sharp cut-off; inactive = mostly below about 14%; note: read at 38.3 µM for the half of the compounds with a filed dose; 0% is about no effect
Pf growth 48h = inhibits P. falciparum growth in the first generation, 48 h | hit rate 5.9% among 310,000 | AID 504832 | P. falciparum luciferase growth in erythrocytes, 48 h | Potency, µM (series often up to 28.7 µM), for the others: at the top dose activity change, negative = inhibition, most hits filed as inhibitors; note: potency is the fitted concentration of half-maximal effect; % is set by controls: 0 for no effect and ±100 for the full control effect
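Growth was read as firefly luciferase luminescence after a 48 h, 37 C, 5% CO2 exposure of compounds to reporter-bearing P. falciparum cultures (0.1% parasitemia, 2% hematocrit final) in Albumax-supplemented RPMI 1640.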
HCV inh = inhibitors of hepatitis C virus infection | Potency, µM (titrated, usually from 41.8 µM), inactives show at the top dose activity change, negative = inhibition, most hits filed as inhibitors | hit rate 3.4% among 340,000 | Huh7.5.1 HCVcc-Cre infection, luciferase reporter, 44 h | AID 651820; note: potency is the fitted concentration of half-maximal effect; % is set by controls: 0 for no effect and ±100 for the full control effect
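Infectious HCV cell culture screen: compound-treated cells (1,000/well, pre-plated 4 h) are infected with HCVcc-Cre at roughly 0.5 moi and grown 44 h. Infection is quantified by luciferase signal after 15 min substrate incubation at room temperature.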
Pf growth 96h = P. falciparum growth inhibition at 96 hour, primary screen for plastid delayed-death inhibitors; P. falciparum luciferase reporter growth, 96 h; Potency, µM (top dose mostly 28.7 µM), inactives show top-dose activity change, negative = inhibition, usual class: inhibitors; hit rate 6.9% among 320,000; note: potency is the fitted concentration of half-maximal effect; % is set by controls: 0 for no effect and ±100 for the full control effect
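96 h incubation, 37 C, 5% CO2, of luciferase-reporter P. falciparum-infected RBCs (2% hematocrit, 0.05% parasitemia final) with test compounds; endpoint luminescence.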
AMA1 RON2 block = inhibitors of Plasmodium falciparum AMA1-RON2 interaction; AlphaScreen AMA1-biotinylated RON2 peptide binding; Potency, µM (titrated, usually from 58.2 µM), for the others: at the top dose activity change, negative = inhibition, actives largely listed as inhibitors; hit rate 0.2% among 360,000;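 note: potency is the fitted concentration of half-maximal effect; 0% = vehicle wells and -100% = peptide control; nearly all actives have a fitted effect of over 45% in size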
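AMA1 (3D7) with his tag at 25 nM final met compounds first, then biotinylated RON2 peptide at 25 nM; detection used donor plus acceptor beads, 10 µg/mL apiece, read by AlphaScreen after 30 min at room temperature.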
Shiga inhibitor = Shiga toxin inhibition; inhibition, % at 38.7 µM; Vero cells, Shiga toxin protein synthesis inhibition reporter; hit rate 9.2% among 290,000; in the data active = inhibition mostly above about 28%, no sharp cut-off; inactive = mostly below about 43%; note: 0% is about no effect
Active calls of the source: *; ? = inconclusive; · = not tested or not shown; [ ] = dose if it differs, or a comment. Unless noted, calls come from the whole dose curve; as a rule, active = well fitted curve in the direction sought with a large enough effect; inconclusive = small, poorly fitted or top-dose-only effect, or another doubt; inactive = no such curve, though single readings can be large; an effect the other way counts as inactive or inconclusive.

SMILES	CHX counter	Pf growth 48h	HCV inh	Pf growth 96h	AMA1 RON2 block	Shiga inhibitor
Cc1ccc2c(c1)C(=C(C#N)C#N)CCN2	·	·	?	·	-8%	·
COc1ccc(N2CCN(C(=O)COC(=O)CSc3ccccc3)CC2)cc1	·	13%	6%	37%	?	·
O=C(CSc1nnc(-c2cccnc2)n1-c1ccc(SC(F)F)cc1)N1CCCc2ccccc21	-2	?	0%	10µM*	0%	-7
Cc1ccc(C(=O)Nc2ccccc2Cl)cc1	37*	205%	8%	-11%	21%	·
CCCC(c1nnnn1CCOC)N(Cc1cc2cc(C)c(C)cc2[nH]c1=O)CC1CCCO1 (stereo unspecified)	-1	?	-5%	?	7%	-2
Cc1cccc(NC(=O)/C(C#N)=C/c2ccc(Cl)cc2)n1	1	1%	12%	27%	-4%	13
O=C(Nc1ccc(S(=O)(=O)NCc2ccco2)cc1)c1ccc(F)cc1	28*	?	?	-13%	0%	46*
CCc1ccc(Nc2nc(C)cc(C)n2)cc1	53*	93%	?	109%	3%	52*
CC(C)(C)OC(=O)N1CCC[C@@H]1CO	8	-13%	6%	62%	4%	-5
Cc1cc(Cl)ccc1-c1nc(NC(C)C)nc2ccsc12	·	·	·	·	62%	·
COc1ccc(C(=O)CSc2nc3[nH]ncc3c(=O)[nH]2)cc1	9	26%	17%	11%	13%	24
CCOc1ccc(NC(=O)CNc2cccc(S(=O)(=O)N3CCCCCC3)c2)cc1OCC	·	·	11µM*	·	-1%	·
COc1ccc(OCC(=O)Nc2cccc(NC(=O)c3ccco3)c2)cc1	15	-8%	-8%	24%	-9%	30
Cc1ccnc(NC(=O)C(Cc2ccccc2)NC(=O)c2ccccc2)c1 (stereo unspecified)	·	?	?	?	-13%	·
CSCCCNC(=O)c1ccc(OC2CCN(CCc3ccccc3)CC2)cc1	31*	?	3%	13µM*	-4%	93*
CCOC(=O)C1(C)CCN1C(=O)c1c(F)cccc1F (stereo unspecified)	·	·	·	·	11%	·
Cc1nc(N=C(N)N)nc2ccccc12	8	?	14µM*	6%	-7%	-4
CN(c1ccccc1)S(=O)(=O)c1ccc(C(=O)Nc2ncccc2O)cc1	·	6.6µM*	16%	9.3µM*	74%	·
CC(C)N(Cc1nccn1C)C(=O)CCc1nnc(CCCc2ccccc2)o1	56*	3%	18%	3%	-4%	59*
C=CCc1cccc(CNc2nc3ccccc3n2C)c1O	12	?	-9%	?	18%	41
COCCCNC(=O)c1csc([C@@H]2O[C@H](CO)[C@H](O)[C@H](O)[C@H]2O)n1	·	·	·	·	17%	·
CC(=O)N1CCc2cc(S(=O)(=O)NCCC(=O)Nc3cccc(C)c3C)ccc21	13	?	4%	3.7µM*	20%	-30
CCOC(=O)c1cnc(-n2nc(C)cc2C)nc1NC1CCCC1	-1	1.5µM*	1.1µM*	?	28%	-9
COc1ccc(C(=O)CSc2nccn2C)c(OC)c1	50*	135%	-2%	119%	-11%	57*
COc1cc(/C=N/NC(=O)CSc2ccccn2)ccc1O	6	-2%	15%	24%	18%	23
SMILES	CHX counter	Pf growth 48h	HCV inh	Pf growth 96h	AMA1 RON2 block	Shiga inhibitor
Cc1ccc(/C=N/Nc2ccccn2)s1	40*	94%	5%	71%	-5%	102*
O=C1CCCN1CCC(=O)N1CCCC(Nc2ccc(F)c(F)c2)C1 (stereo unspecified)	13	-4%	19%	?	14%	33*
Cc1cc(C)c(C)c(OCCNCc2ccccc2)c1	-1	-20%	?	12µM*	-3%	-1
COc1ccc(C2=NN(Cc3ccccc3)C3C(=O)NC(=O)C23)cc1 (stereo unspecified)	20*	14%	22%	?	23%	40
CCC(CC)CN1C(N(C)C)=NC[C@@H]1CC(C)C	·	?	20%	8.3µM*	0%	·
COc1ccc(NC(=O)c2cccc3c(-c4cccnc4)coc23)cc1	·	·	·	·	22%	·
CCOC(=O)[C@@H]1[C@H]2COc3ccc(Br)cc3[C@H]2N2C(=O)N(c3ccc(C)cc3)C(=O)[C@]12C	-2	?	4%	12µM*	-2%	-6
COc1ccc(CCNC(=O)CCC(=O)N2CC(C)Oc3ccccc32)cc1OC (stereo unspecified)	-1	-22%	-5%	?	9%	-6
COc1ccc(/C=N\NC(=O)c2ccc([N+](=O)[O-])cc2)cc1COc1c(F)c(F)cc(F)c1F	7	?	1.6µM*	?	57%	-4
C=CCNC(=O)O/N=C/c1csc([N+](=O)[O-])c1	12	-8%	-4%	?	-5%	32*
CCc1nc2ccccc2n1CC(=O)Nc1cc(C)on1	8	54%	?	4.7µM*	0%	8
CCC(C)N=C1Sc2nc3ccc(C)cc3cc2CN1CCOC (stereo unspecified)	5	?	-27%	-5%	39%	-3
COc1ccc(CCN(Cc2cccs2)S(=O)(=O)c2ccc(C(=O)O)cc2)cc1OC	-2	-8%	15%	17%	2%	-6
COc1ccc(N2CCN(C(=O)CSc3ccccc3N)CC2)cc1	12*	-17%	-15%	·	-6%	-3
CCOc1ccc(CCNC(=O)COC(=O)c2ccc(C)s2)cc1OCC	12	-11%	0%	10µM*	2%	44
CCOc1ccc(-c2noc(CCC(=O)O)n2)cc1	-4	·	-14%	12µM*	2%	-16
CCOc1ccccc1N(C)C(=O)CCS(=O)(=O)c1ccc2c(c1)NC(=O)CO2	11	-7%	?	0%	6%	-14
O=C(CSc1nc2ccccc2c(=O)n1CC1CCCO1)Nc1ccc(F)cc1 (stereo unspecified)	-6	?	?	-16%	8%	-4
Cc1[nH]nc2c1/C(=N/O)CC(c1ccccc1)C2 (stereo unspecified)	1	-14%	-6%	?	-2%	-2
